In PubChem BioAssay (NCI):
This is part of a sample that, as a whole, favours compounds with a hit. Of some 83,000 tested, about 20% had one in any assay.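 Treatment: one concentration, 48 hours, 96-well format. Scoring: percent growth, with anything below 10 considered active.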 The source made the active and inactive calls.

system: IGROV1 ovarian; assay: NCI-60 one-dose screen, 48 h (100 = growth as untreated, 0 = no growth, -100 = all killed); details: 10 µM
Description: Growth inhibition of the IGROV1 human tumor cell line is measured as a screen for anti-cancer activity. Cells are grown in 96 well plates and exposed to the test compound for 48 hours. Compounds are tested at a single concentration, which is 10^-5 M for most compounds. The reported endpoint is percent growth (GI% or GIPRCNT), where numbers from 0 - 100% represent growth inhibition, and numbers from -100% - 0 represent cell death. For example, a value of 40 represents 60% growth inhibition. A value of 0 means no net growth occurred over the course of the experiment. A value of -40 indicates 40% of cells at the beginning of the experiment died by the end of the experiment. A value of -100 means all cells are dead at the end of the experiment.
NCI-60 Human Tumor Cell Lines Screen was performed using the standard one-dose NCI protocol, which is described in more detail at https://dtp.cancer.gov/discovery_development/nci-60/default.htm.
Compounds with GIPRCNT values below 10 were considered active. Activity score was based on GIPRCNT using the following formula: […]
Score is 0 for GIPRCNT values of 100 or above, 50 for GIPRCNT values of 0, and 100 for GIPRCNT values of -100.

| Compound | growth |
| --- | --- |
| Cc1cc(C)c2c(n1)sc1c(Nc3ccc(Cl)cc3)ncnc12 | 70.8% (inactive) |
| Cc1cc(Cc2cc(C)c(O)c(C)c2)cc(C)c1O | 45.2% (inactive) |
| O=C(Nc1cccc(-n2cc(-c3ccncc3)c(-c3ccc(O)c(Cl)c3)n2)c1)c1ccc(N2CCOCC2)c(C(F)(F)F)c1 | 64.8% (inactive) |
| COc1cc(-c2cc(/C=C/C(=O)c3ccc4c(c3)OCO4)[nH]n2)cc(OC)c1OC | 98.5% (inactive) |
| CCN1CCC(CCOC)(CN2c3ccccc3Sc3ccc(Cl)cc32)C1 (stereo not given) | 30.7% (inactive) |
| CC/C(=C(/c1ccc(OCCN(C)C)cc1)c1ccc(OC(=O)CCCCCCCCC(=O)c2c(C)[nH]c(/C=C3\N=C(c4ccc[nH]4)C=C3OC)c2C)cc1)c1ccccc1 | 90.3% (inactive) |
| O=C1/C(=C\c2ccc(Br)cc2)CN(C(=O)c2ccccc2F)C/C1=C\c1ccc(Br)cc1 | -31.4% (active) |
| COc1ccc(-c2nn(-c3cccc(NC(=O)c4ccc5c(c4)OCCO5)c3)cc2-c2ccncc2)cc1Cl | 41.5% (inactive) |
| O=S(=O)(NCCNc1nccc(-c2c(-c3ccc(F)cc3)nc3sccn23)n1)c1ccc2ccccc2c1 | 49.4% (inactive) |
| Nc1ncn([C@@H]2O[C@H](CO)[C@@H](O)[C@H]2O)c(=O)n1 | 18.5% (inactive) |
| CCN(CC)CCNC(=O)c1ccc(NC(C)=O)cc1 | 112% (inactive) |
| COc1cc2nc(Nc3cccc(NC(C)=O)c3)nc(N)c2cc1OC | 26.8% (inactive) |
| CCOC(=O)N1C/C(=C/c2ccc(Cl)cc2)C(=O)/C(=C/c2ccc(Cl)cc2)C1 | 44% (inactive) |
| CC1CC(=O)OC(C)C1 (stereo not given) | 107% (inactive) |
| Fc1cc(C(F)(F)F)ccc1-c1cncnc1NC1CCCCCC1 | 96.8% (inactive) |
| Oc1[nH]c2ccc(Cl)cc2c1/C=c1/ccc2c(c1)N=C(c1cc(F)cc(F)c1)N=2 | 53.6% (inactive) |
| Cn1c([N+](=O)[O-])cnc1/C=C1\Oc2ccccc2C1=O | -29.5% (active) |
| CCN(CC)CCOc1nc2ccc(OC)cc2c2c1-c1ccc(OC)cc1C2=O | -48.8% (active) |
| CC(=O)c1cc(Br)ccc1O | 136% (inactive) |
| N#CSCC1CC(O)(c2ccccc2)CC(c2ccc(Cl)cc2)O1 (stereo not given) | -25.7% (active) |

| Compound | growth |
| --- | --- |
| Cc1cc(Nc2ccc(Cl)cc2)nc(NCCCNc2ccnc3cc(Cl)ccc23)n1 | 6.54% (active) |
| N#CCCN1C/C(=C/c2ccc(Br)cc2)C(=O)/C(=C/c2ccc(Br)cc2)C1 | -69.1% (active) |
| O=C1NC(=O)c2ncccc21 | 107% (inactive) |
| COc1ccc(NC(=O)Cc2nc3nc4sc(C)c(C)c4c(=O)n3[nH]2)cc1 | 101% (inactive) |
| Cc1cc(N(CCCNc2ccnc3cc(Cl)ccc23)Cc2ccc3c(c2)OCO3)nc(N2CCCCC2)n1 | -51.1% (active) |
| CCN(CC)CCCOCCCNc1cc(OC)cc2cccnc12 | 75.2% (inactive) |
| Cc1cs/c(=N\NC(=O)c2cc(-c3cc4ccccc4o3)nn2-c2ccccc2)n1-c1ccccc1 | 2.32% (active) |
| COc1ccc2c(c1)[n+]([O-])c(C#N)c(NC(=O)c1ccco1)[n+]2[O-] | 118% (inactive) |
| CSC1=NCCCC1 | 108% (inactive) |
| O=C(O)CCCCSc1ncnc2nc[nH]c12 | 97.5% (inactive) |
| CN(C)CCOc1nc2ccccc2c2c1-c1ccc(Cl)cc1C2=O | -27.9% (active) |
| O=C1/C(=C\c2ccccc2)CN(C(=O)c2ccccc2)C/C1=C\c1ccccc1 | 26.6% (inactive) |
| ClC(Cl)(Cl)c1nc2nccnc2[nH]1 | 103% (inactive) |
| CC(C)(C)c1ccc(N2CSC(=S)N(c3ccc(C(C)(C)C)cc3)C2)cc1 | 55.3% (inactive) |
| O=C(O)CC(Cl)C(Cl)CC(=O)O (stereo not given) | 106% (inactive) |
| CCN(CC)CCSCCN(CC)CC | 109% (inactive) |
| O=[P@@]1(c2ccccc2)O[C@H](COCc2ccccc2)[C@@H](OCc2ccccc2)[C@H](OCc2ccccc2)[C@H]1O | 78.3% (inactive) |
| Nc1ncnc2[nH]c(=O)[nH]c12 | 113% (inactive) |
| CC(C)(Cl)CCC1=C(Cl)C(=O)c2ccccc2C1=O | 39.7% (inactive) |
| N#Cc1ncc(-c2ccc(C(F)(F)F)cc2)c(NCc2cc(C(F)(F)F)cc(C(F)(F)F)c2)n1 | 40.6% (inactive) |
